Reference: PMC7862700, “An all-to-all approach to the identification of sequence-specific readers for epigenetic DNA modifications on cytosine”

Columns and labels:
Assay in all cases: DAPPL (digital affinity profiling via proximity ligation, sequencing); 10 mM Tris-HCl pH 7.5, 50 mM NaCl, 1 mM DTT, 4% glycerol, room temperature, 30 min; GST-TFs on glutathione beads, 16-mer random dsDNA library, 0.1% formaldehyde crosslink after washing; high values mean tight binding
Details in all cases: protein: recombinant; tags: N-terminal GST; dsDNA, one strand shown
FLI1 = target: T1, FLI1 (Homo sapiens, UniProt Q01543 1-452)
T1 sequence: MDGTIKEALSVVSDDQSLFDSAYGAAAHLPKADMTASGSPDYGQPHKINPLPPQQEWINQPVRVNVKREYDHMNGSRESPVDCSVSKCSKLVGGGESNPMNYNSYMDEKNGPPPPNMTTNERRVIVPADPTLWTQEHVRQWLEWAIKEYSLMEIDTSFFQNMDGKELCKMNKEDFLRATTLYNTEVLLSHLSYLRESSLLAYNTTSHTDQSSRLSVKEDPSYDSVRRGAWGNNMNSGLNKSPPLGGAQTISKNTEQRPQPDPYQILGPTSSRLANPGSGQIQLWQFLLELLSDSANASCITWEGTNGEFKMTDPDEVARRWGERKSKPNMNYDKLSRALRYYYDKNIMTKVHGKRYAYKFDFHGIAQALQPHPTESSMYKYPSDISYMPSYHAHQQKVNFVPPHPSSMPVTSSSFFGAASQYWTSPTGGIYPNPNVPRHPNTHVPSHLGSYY
Summary of the method: (§1)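 Human transcription factors were made in yeast as GST fusions, captured on glutathione beads and barcoded with DNA. With a tag-only sample included, the pool was incubated with 200 nmole of a random double-stranded 16-mer DNA library in Tris/NaCl/DTT/glycerol buffer at room temperature for 30 min, then crosslinked with 0.1% formaldehyde after washing, ligated by proximity, amplified and sequenced. For binding signal, each hexamer's read frequency for a factor is divided by its frequency for the tag-only sample.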

ELK1 = target: T2, ELK1 (Homo sapiens, UniProt P19419 1-428)
T2 sequence: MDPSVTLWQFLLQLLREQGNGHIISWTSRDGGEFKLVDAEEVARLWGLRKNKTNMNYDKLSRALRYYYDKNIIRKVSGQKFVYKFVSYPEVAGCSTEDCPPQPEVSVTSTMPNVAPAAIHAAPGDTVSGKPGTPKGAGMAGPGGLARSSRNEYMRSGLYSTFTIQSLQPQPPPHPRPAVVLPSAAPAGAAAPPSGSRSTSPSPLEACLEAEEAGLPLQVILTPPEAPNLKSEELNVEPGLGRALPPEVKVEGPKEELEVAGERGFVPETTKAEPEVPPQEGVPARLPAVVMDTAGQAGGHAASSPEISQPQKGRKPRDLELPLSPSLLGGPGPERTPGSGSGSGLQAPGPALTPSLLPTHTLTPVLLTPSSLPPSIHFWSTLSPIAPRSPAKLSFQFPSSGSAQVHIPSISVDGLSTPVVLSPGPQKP
Summary of the method: as §1

GABPA = target: T3, GABPA (Homo sapiens, UniProt Q06546 1-454)
T3 sequence: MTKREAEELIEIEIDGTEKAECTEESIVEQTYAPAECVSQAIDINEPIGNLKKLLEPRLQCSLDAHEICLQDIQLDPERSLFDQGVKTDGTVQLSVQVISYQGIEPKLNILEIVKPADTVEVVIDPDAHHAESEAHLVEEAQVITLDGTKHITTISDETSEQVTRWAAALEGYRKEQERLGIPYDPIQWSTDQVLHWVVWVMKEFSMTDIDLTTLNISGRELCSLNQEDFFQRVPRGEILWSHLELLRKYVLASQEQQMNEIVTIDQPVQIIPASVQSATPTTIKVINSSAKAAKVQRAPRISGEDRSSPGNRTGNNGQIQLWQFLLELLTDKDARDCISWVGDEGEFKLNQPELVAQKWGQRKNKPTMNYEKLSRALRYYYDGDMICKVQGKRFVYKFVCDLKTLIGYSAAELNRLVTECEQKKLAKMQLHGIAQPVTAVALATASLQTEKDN
Summary of the method: as §1

ERG = target: T4, ERG (Homo sapiens, UniProt P11308 1-479)
T4 sequence: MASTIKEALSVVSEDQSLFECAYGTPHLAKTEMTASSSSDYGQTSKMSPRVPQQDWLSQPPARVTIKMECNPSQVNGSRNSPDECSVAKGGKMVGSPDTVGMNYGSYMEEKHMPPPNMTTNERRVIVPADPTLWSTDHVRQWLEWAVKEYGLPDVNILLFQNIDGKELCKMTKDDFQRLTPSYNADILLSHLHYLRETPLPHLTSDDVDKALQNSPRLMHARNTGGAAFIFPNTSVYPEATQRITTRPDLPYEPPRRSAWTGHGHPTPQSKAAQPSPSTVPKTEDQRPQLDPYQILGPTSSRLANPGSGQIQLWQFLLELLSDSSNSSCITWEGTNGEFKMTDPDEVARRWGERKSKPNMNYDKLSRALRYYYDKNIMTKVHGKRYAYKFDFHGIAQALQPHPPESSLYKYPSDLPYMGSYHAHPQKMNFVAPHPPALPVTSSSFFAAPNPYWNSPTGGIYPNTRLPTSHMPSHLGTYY
Summary of the method: as §1

ELF1 = ELF1 (Homo sapiens, UniProt P32519 1-619)
Sequence of ELF1 (P32519 whole entry): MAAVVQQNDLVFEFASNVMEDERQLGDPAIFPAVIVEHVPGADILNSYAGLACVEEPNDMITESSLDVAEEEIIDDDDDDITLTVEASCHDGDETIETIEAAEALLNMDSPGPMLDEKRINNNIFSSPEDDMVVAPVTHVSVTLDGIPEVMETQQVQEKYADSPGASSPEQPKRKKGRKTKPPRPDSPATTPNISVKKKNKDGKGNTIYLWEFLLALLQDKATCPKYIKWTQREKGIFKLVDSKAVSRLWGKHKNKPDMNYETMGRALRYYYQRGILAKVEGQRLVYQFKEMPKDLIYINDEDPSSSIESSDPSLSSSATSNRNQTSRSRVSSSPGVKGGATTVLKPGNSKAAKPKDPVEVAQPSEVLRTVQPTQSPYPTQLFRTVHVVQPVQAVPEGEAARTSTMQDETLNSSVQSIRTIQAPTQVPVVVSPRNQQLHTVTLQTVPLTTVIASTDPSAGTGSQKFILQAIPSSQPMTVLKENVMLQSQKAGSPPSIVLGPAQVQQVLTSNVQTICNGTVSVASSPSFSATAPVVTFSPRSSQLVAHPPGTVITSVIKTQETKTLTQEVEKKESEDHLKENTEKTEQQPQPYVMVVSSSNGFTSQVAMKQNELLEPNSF
Summary of the method: as §1

EHF = target: T5, EHF (Homo sapiens, UniProt Q9NZC4 1-300)
T5 sequence: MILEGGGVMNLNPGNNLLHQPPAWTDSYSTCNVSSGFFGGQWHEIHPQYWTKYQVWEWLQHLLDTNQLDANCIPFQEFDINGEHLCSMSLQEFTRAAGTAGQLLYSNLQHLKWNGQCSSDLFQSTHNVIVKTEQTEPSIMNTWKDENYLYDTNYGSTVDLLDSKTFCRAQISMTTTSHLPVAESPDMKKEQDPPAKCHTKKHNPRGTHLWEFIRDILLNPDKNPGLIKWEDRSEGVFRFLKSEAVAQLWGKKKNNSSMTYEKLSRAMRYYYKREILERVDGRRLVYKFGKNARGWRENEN
Summary of the method: as §1

SPI1 = SPI1 (Homo sapiens, UniProt P17947 1-270)
Summary of the method: as §1

SPIB = SPIB (Homo sapiens, UniProt Q01892 1-262)
Sequence of SPIB (Q01892 whole entry): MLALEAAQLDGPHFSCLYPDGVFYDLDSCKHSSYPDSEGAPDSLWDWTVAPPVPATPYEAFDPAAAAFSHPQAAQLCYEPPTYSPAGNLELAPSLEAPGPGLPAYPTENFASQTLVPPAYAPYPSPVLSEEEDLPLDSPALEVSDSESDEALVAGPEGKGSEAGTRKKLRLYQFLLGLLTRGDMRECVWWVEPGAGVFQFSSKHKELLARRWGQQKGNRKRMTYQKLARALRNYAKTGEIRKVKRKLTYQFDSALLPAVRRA
Summary of the method: as §1

ELK3 = target: T6, ELK3 (Homo sapiens, UniProt P41970 1-407)
T6 sequence: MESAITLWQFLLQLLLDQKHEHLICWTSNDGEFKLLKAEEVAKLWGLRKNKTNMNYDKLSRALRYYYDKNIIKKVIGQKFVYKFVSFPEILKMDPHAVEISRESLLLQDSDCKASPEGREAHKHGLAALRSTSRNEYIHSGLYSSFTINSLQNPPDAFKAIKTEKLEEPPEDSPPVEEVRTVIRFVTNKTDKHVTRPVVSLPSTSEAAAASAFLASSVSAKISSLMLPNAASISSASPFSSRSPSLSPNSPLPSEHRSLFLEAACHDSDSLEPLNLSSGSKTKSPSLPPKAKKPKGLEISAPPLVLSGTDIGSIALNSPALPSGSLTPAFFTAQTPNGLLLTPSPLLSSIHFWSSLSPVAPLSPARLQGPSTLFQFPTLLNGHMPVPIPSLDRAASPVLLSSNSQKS
Summary of the method: as §1

Row | Sequence | binding signal (FLI1) | binding signal (ELK1) | binding signal (GABPA) | binding signal (ERG) | binding signal (ELF1) | binding signal (EHF) | binding signal (SPI1) | binding signal (SPIB) | binding signal (ELK3)
1 | ATTCTA | 1.34 fold enrichment (6-mer frequency, TF over GST control) | 1.21 fold enrichment (6-mer frequency, TF over GST control) | 1.29 fold enrichment (6-mer frequency, TF over GST control) | 1.23 fold enrichment (6-mer frequency, TF over GST control) | 1.3 fold enrichment (6-mer frequency, TF over GST control) | 1.21 fold enrichment (6-mer frequency, TF over GST control) | 1.23 fold enrichment (6-mer frequency, TF over GST control) | 1.22 fold enrichment (6-mer frequency, TF over GST control) | 1.18 fold enrichment (6-mer frequency, TF over GST control)
2 | TCAAAC | 1.17 fold enrichment (6-mer frequency, TF over GST control) | 1.25 fold enrichment (6-mer frequency, TF over GST control) | 1.26 fold enrichment (6-mer frequency, TF over GST control) | 1.26 fold enrichment (6-mer frequency, TF over GST control) | 1.15 fold enrichment (6-mer frequency, TF over GST control) | 1.15 fold enrichment (6-mer frequency, TF over GST control) | 1.16 fold enrichment (6-mer frequency, TF over GST control) | 1.16 fold enrichment (6-mer frequency, TF over GST control) | 1.2 fold enrichment (6-mer frequency, TF over GST control)
3 | CCGCTT | 1.89 fold enrichment (6-mer frequency, TF over GST control) | 1.89 fold enrichment (6-mer frequency, TF over GST control) | 1.84 fold enrichment (6-mer frequency, TF over GST control) | 1.85 fold enrichment (6-mer frequency, TF over GST control) | 1.92 fold enrichment (6-mer frequency, TF over GST control) | 1.93 fold enrichment (6-mer frequency, TF over GST control) | 2.69 fold enrichment (6-mer frequency, TF over GST control) | 1.93 fold enrichment (6-mer frequency, TF over GST control) | 2.06 fold enrichment (6-mer frequency, TF over GST control)
4 | TTTTCG | 1.18 fold enrichment (6-mer frequency, TF over GST control) | 1.28 fold enrichment (6-mer frequency, TF over GST control) | 1.24 fold enrichment (6-mer frequency, TF over GST control) | 1.2 fold enrichment (6-mer frequency, TF over GST control) | 1.22 fold enrichment (6-mer frequency, TF over GST control) | 1.25 fold enrichment (6-mer frequency, TF over GST control) | 1.27 fold enrichment (6-mer frequency, TF over GST control) | 1.16 fold enrichment (6-mer frequency, TF over GST control) | 1.35 fold enrichment (6-mer frequency, TF over GST control)
5 | GATTCC | 1.19 fold enrichment (6-mer frequency, TF over GST control) | 1.05 fold enrichment (6-mer frequency, TF over GST control) | 1.08 fold enrichment (6-mer frequency, TF over GST control) | 1.2 fold enrichment (6-mer frequency, TF over GST control) | 1.18 fold enrichment (6-mer frequency, TF over GST control) | 1.15 fold enrichment (6-mer frequency, TF over GST control) | 1.14 fold enrichment (6-mer frequency, TF over GST control) | 1.16 fold enrichment (6-mer frequency, TF over GST control) | 1.17 fold enrichment (6-mer frequency, TF over GST control)
6 | AAGAAA | 1.08 fold enrichment (6-mer frequency, TF over GST control) | 1.14 fold enrichment (6-mer frequency, TF over GST control) | 1.25 fold enrichment (6-mer frequency, TF over GST control) | 1.2 fold enrichment (6-mer frequency, TF over GST control) | 1.15 fold enrichment (6-mer frequency, TF over GST control) | 1.18 fold enrichment (6-mer frequency, TF over GST control) | 1.22 fold enrichment (6-mer frequency, TF over GST control) | 1.1 fold enrichment (6-mer frequency, TF over GST control) | 1.22 fold enrichment (6-mer frequency, TF over GST control)
7 | AACTCG | 1.41 fold enrichment (6-mer frequency, TF over GST control) | 1.33 fold enrichment (6-mer frequency, TF over GST control) | 1.4 fold enrichment (6-mer frequency, TF over GST control) | 1.32 fold enrichment (6-mer frequency, TF over GST control) | 1.39 fold enrichment (6-mer frequency, TF over GST control) | 1.28 fold enrichment (6-mer frequency, TF over GST control) | 1.4 fold enrichment (6-mer frequency, TF over GST control) | 1.37 fold enrichment (6-mer frequency, TF over GST control) | 1.24 fold enrichment (6-mer frequency, TF over GST control)
8 | TATGTT | 1.25 fold enrichment (6-mer frequency, TF over GST control) | 1.23 fold enrichment (6-mer frequency, TF over GST control) | 1.22 fold enrichment (6-mer frequency, TF over GST control) | 1.19 fold enrichment (6-mer frequency, TF over GST control) | 1.23 fold enrichment (6-mer frequency, TF over GST control) | 1.23 fold enrichment (6-mer frequency, TF over GST control) | 1.2 fold enrichment (6-mer frequency, TF over GST control) | 1.12 fold enrichment (6-mer frequency, TF over GST control) | 1.19 fold enrichment (6-mer frequency, TF over GST control)
